In the library only some 0.52% were active in any assay of this set; here they are far more common.
GAA glycogen – GAA glycogen-cleavage inhibition or activation. P10253. recombinant GAA, glycogen substrate, Amplex Red glucose oxidase fluorescence. Potency, µM (top dose mostly 76.4 µM), for the others: top-dose activity change, negative = inhibition, actives largely listed as inhibitors. 300,000 tested, 0.38% active;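 also: 0% = full enzyme reaction and -100% = no-enzyme basal signal; the screen sought inhibitors and activators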
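qHTS, 1536-well; enzyme 4 nM final; cpd up to 77 uM; substrate bovine liver glycogen 30 ug; 50 mM citrate/phosphate pH 5.0, 0.01% Tween-20; 37 C, 40 min; Amplex Red detection 45 min RT; Hill fit → AC50.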
GAA inhib – alpha-glucosidase (human) inhibition | purified human GAA, 4-MU-alpha-glucoside fluorescence | Potency, µM (series often up to 76.9 µM), inactives show top-dose activity change, negative = inhibition, hits mostly inhibitors | 200,000 tested, 0.005% active;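 also: plate controls were uninhibited enzyme wells for no effect and no-enzyme background for full effect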
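Compounds are titrated up to 77 uM against 4 nM human enzyme. Substrate 4-methylumbelliferyl-alpha-D-pyranoside (400 uM) reacts 20 min at room temperature in pH 5.0 buffer; liberated 4-methylumbelliferone is read at 440 nm.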
LMNA splice mod – LMNA splicing modulation | HeLa LMNA splicing GFP/RFP minigene ratio, 48 h | Potency, µM (doses to about 46.1 µM), inactives show at the top dose ratio change, negative = inhibition, actives largely listed as inhibitors | 200,000 tested, 0.01% active | AID 1487; active = well fitted inhibition curve with a large enough effect in the signal ratio, with a control signal flat, not every such curve was filed as active; inconclusive = small, poorly fitted or top-dose-only effect, or effect the other way, or a change in a side signal; the % refers to the signal ratio
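S3 HeLa stable clones carrying a lamin A-EGFP splicing minigene plus DsRed2 were seeded at 600 cells/well in Opti-MEM with 2% FBS, pin-dosed and incubated 48 h at 37°C. Acumen cytometry (488 nm) gave the GFP/RFP total-intensity ratio.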
N370S GC mod – N370S glucocerebrosidase modulation, Gaucher chaperone candidate | P04062 | N370S GC spleen homogenate, 4MU-glucoside fluorescence | Potency, µM (top dose mostly 59.4 µM), without a hit: at the highest dose activity change, negative = inhibition, actives largely listed as inhibitors | 330,000 tested, 0.092% active;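 also: 0% = full enzyme activity and -100% = no enzyme basal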
aGlu spleen mod – inhibitors or activators of human alpha-glucosidase in spleen homogenate | P10253 | human spleen homogenate, 4-MU-alpha-glucoside fluorescence | Potency, µM (series often up to 79.9 µM), for inactives: at the highest dose activity change, negative = inhibition, actives largely listed as inhibitors | 240,000 tested, 0.006% active | AID 2112;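 also: 0% = enzyme with vehicle and -100% = no enzyme basal signal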
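Compounds were titrated against alpha-glucosidase in spleen homogenate at pH 5.0, with 1 mM 4-methylumbelliferyl substrate for 40 min at 37 C. Reactions were quenched with pH 10 NaOH/glycine and fluorescence measured.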
KinaseGlo FLuc – Kinase-Glo luciferase inhibition (counter-screen); Q27757; Kinase-Glo luciferase, ATP luminescence, 8 min; Potency, µM (series often up to 38.3 µM), inactives show top-dose activity change, negative = inhibition, usual class: inhibitors; 200,000 tested, 0.28% active; AID 1379; also: nearly all actives have a fitted effect of over 60% in size
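Substrate mix (final 50 mM imidazole pH 7.2, 50 mM KCl, 7 mM MgCl2, 10 uM ATP, 0.01% Tween 20, 0.05% BSA) plus pin-tool compound, then Kinase-Glo detection mix; 8 min ambient, luminescence read.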
* marks the source's active call; other numbers are inactive results; ? = inconclusive; / = not tested or not shown; ! = a repeat was not active; [ ] = dose if it differs, or a comment. Unless noted, calls follow the shape of the dose curve; as a rule, active = well fitted curve in the direction sought with a large enough effect; inconclusive = small, poorly fitted or top-dose-only effect, or another doubt; inactive = no such curve, though single readings can be large; an effect the other way counts as inactive or inconclusive. Unless noted, % is scaled to controls: 0 for no effect and ±100 for the full control effect; potency is read from the fitted curve at half-maximal effect.

SMILES	GAA glycogen	GAA inhib	LMNA splice mod	N370S GC mod	aGlu spleen mod	KinaseGlo FLuc
Cc1ccc2nc(-c3ccc(O)cc3)c(Nc3ccc4c(c3)OCCO4)n2c1	14µM*	1%[15.4 µM]	-14%	?	4%	2%
Oc1ccc(Nc2ccnc3cc(Cl)ccc23)cc1	13µM*	/	/	?	-10%	/
Cc1nc(NS(=O)(=O)c2ccccc2)sc1NC(=O)OC(C)C	28µM*	4%	-4%	1%	-7%	1%
CNC(=S)N/N=C/c1ccc(-c2cccc(C(=O)O)c2)o1	-24%	/	/	1%	-13%	/
CCOc1ccc(NC(=O)C(=O)NCCc2sc(-c3ccc(C)cc3)nc2C)cc1	/	/	9%[46 µM]	/	/	/
CN(C)c1ccc(C=Nc2ccc(N(C)C)cc2)cc1	30%	1%	-6%	-12%	-6%	-10%
COc1cccc2c1[C@H](CO)N1[C@H](C#N)[C@@H]3C[C@H](C(=O)O)[C@@H]([C@@H]1C2)N3C	/	/	/	/	/	-2%[7.66 µM]
Cc1ccc(-c2cc3c(nn2)-c2ccccc2C3=O)cc1	5%	/	/	4%	-16%	/
CCn1c(C)c(/C=N/Nc2nc3ccccc3s2)c2ccccc21	25µM*	1%	?	-16%	-10%	-5%
O=C(/C=C/Nc1ccc(F)cc1F)c1cccs1	10%	-4%	-4%	6%	15%	7.9µM*
O=C(CCc1ccc(O)cc1)c1c(O)cc(O)cc1O	31µM*	/	?	18µM*!	0%	-1%
COC(=O)c1sc(NC(=O)c2ccc(C)o2)nc1C	-3%	0%	3%	21%	8%	6.3µM*
COC(=O)c1sccc1NC(=O)Nc1ccccc1C	/	/	/	-16%	/	/
Cc1cc(C)cc(-n2ccnc2SCC(=O)Nc2ccccc2F)c1	/	/	-15%[46 µM]	/	/	/
COCCCNC(=S)Nc1ccc(N2CCCCC2)cc1	14µM*	2%	/	-2%	2%	-1%
COc1ccc(Cl)cc1Nc1ncnc2c1nc1n2CCCC1	-6%[76.3 µM]	/	?	/	/	/
COc1cccc(C(c2c(NC(=O)c3ccccc3)sc(C)c2C)N2CCN(C)CC2)c1 (stereo unspecified)	3%	5%	-13%	16µM*	3%	3%
COc1ccc(CCN2C(=O)CSC2c2ccc(OC)c(OC)c2)cc1OC (stereo unspecified)	4%	2%[15.4 µM]	?	-1%	-1%	1%
Cc1cccc(C(=O)N2CCCCC2CCN2CCCCC2)c1 (stereo unspecified)	2%[76.3 µM]	/	/	/	/	/
Oc1ccccc1N=Cc1c(O)ccc2oc3c(c12)CCCC3	5.6µM*	/	/	7%	3%	/
CCc1ccc(NC(=O)Nc2cccs2)cc1	?	2%	-10%	-3%	-5%	-5%
COc1ccc(N2CCN(CCCNC(=O)c3ccc4nc(Cc5ccccc5)oc4c3)CC2)cc1	/	/	-14%[46 µM]	/	/	/
c1ccc2sc(-c3ccc4c(c3)OCO4)nc2c1	-14%	-5%	?	9%	8%	13µM*
Oc1ccc(-c2csc(-c3ccccc3)n2)cc1O	11µM*	-2%	?	6%	-8%	5%
Cc1ccc(NC(=O)CCCn2c(=O)c3cccn3c3cccnc32)c(Cl)c1	-4%[76.3 µM]	/	/	/	/	/
SMILES	GAA glycogen	GAA inhib	LMNA splice mod	N370S GC mod	aGlu spleen mod	KinaseGlo FLuc
COc1ccc(NC(=S)NNc2ccc(S(=O)(=O)Nc3ccccc3C(=O)O)cc2[N+](=O)[O-])cc1	25µM*	/	/	-11%	-1%	/
CCCc1cc(=O)[nH]c2nnc(SCCC(C)C)n12	/	/	6%[46 µM]	/	/	/
CCOc1ccc(NC(=O)c2nccnc2CO)cc1	-12%	7%	4%	5%	9%	7.9µM*
CCOC(=O)c1c(C)[nH]c(C=Nc2ccccc2)c1O	4%	1%	10%	-11%	0%	-2%
Cc1cc(NC2CCCCC2)nc(NCc2ccccc2)n1	1%	3%	?	18µM*	5%	1%
CCOC(=O)CC(=O)CSc1nc2ccc(C)cc2cc1C#N	-4%	?	-8%	22µM*	-2%	-3%
CCOC(=O)N1CCN(C(=O)Nc2sc3nc4n(c(=O)c3c2C)CCC(C)CC4)CC1 (stereo unspecified)	32µM*	-10%	-7%	4%	-4%	-1%
Cc1c(N=Cc2c(O)n(C3CCCCC3)c(=O)[nH]c2=O)c(=O)n(-c2ccccc2)n1C	-2%	-13%	-1%	-11%	-9%	-2%
Nc1ncc(-c2ccccc2)c(-c2ccc(O)cc2O)n1	3%	/	/	14µM*	/	/
Cc1ccc2nc(-c3cc(NC(=O)/C=C/c4ccccc4)ccc3Cl)oc2c1	3%[76.3 µM]	/	/	/	/	/
CCN(CC(=O)Nc1ccc(OC)cc1)CC(=O)Nc1ccc(Br)cc1F	-10%	-12%	/	29%	/	2%
Nc1nc(N2CCN(C(c3ccccc3)c3ccccc3)CC2)n[nH]1	?	4%	-10%[46 µM]	-7%	-2%	-1%
Cc1ccc(NC(=S)NNC(=S)NCc2ccccc2)cc1	32µM*	-4%	7%	10%	-6%	5%
CCc1c(C)sc2c1CCN(C(=O)Nc1ccccc1Cl)C2c1ccc(OC)cc1 (stereo unspecified)	/	/	-18%[46 µM]	/	/	/
CN(C)c1ccc(NC(=O)N2CCOCC2)cc1	13µM*	2%	-8%	7%	10%	-18%
Cc1ccc(CNc2ncc(-c3ccc4c(c3)OCO4)n2C)cc1	20µM*	-3%	5%	1%	-4%	0%
Cc1ccccc1-c1nccc(NCc2cccs2)n1	/	/	-3%	4.5µM*	4%	/
Cn1cccc1/C=C1\CCc2ccccc2C1=O	-2%	1%	/	9%	0%	10µM*
Nc1ccc(N2CCOCC2)c2nonc12	7µM*	1%	-11%[46 µM]	-7%	-10%	-5%
COc1ccc(/C=N/N=C(\N)c2nonc2N)cc1	?	-1%	18%[46 µM]	-4%	3%	10µM*
COc1c(O)c(O)cc2c1oc1c3cc(C)ccc3oc(=O)c21	/	/	/	-19%	0%	-2%

Assay outcomes as filed in PubChem.
